# Measurements: the supplement of paper PMC6411743
# ± gives the standard deviation of the averaged measurements. Targets with the largest changes are over-represented here; the source holds about 6,200 in all.
# Legend:
# Experiment in all cases: NP40-soluble protein abundance relative to vehicle (solubility fold change) (ratio); higher = more soluble protein in presence of AMP-PNP
# [1] = biological target: A0A024R216|Q9Y3E1 (UniProt Q9Y3E1)
# In short: (§1)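 In three independent experiments, Jurkat crude lysate made by Dounce homogenisation was treated for 10 min at room temperature and then 3 min at 37 °C with eight concentrations ranging from 0.1 to 10 mM. It was then solubilised with 0.8% NP40 plus benzonase for 60 min at 4 °C and ultracentrifuged. The supernatant was TMT-labelled for LC-MS/MS, and each value is the fold change against the detergent-processed vehicle for the same replicate, using vsn-normalised intensities.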
# [2] = biological target: A0A024RAC6 (UniProt Q14241)
# Sequence of A0A024RAC6 (Q14241 whole entry): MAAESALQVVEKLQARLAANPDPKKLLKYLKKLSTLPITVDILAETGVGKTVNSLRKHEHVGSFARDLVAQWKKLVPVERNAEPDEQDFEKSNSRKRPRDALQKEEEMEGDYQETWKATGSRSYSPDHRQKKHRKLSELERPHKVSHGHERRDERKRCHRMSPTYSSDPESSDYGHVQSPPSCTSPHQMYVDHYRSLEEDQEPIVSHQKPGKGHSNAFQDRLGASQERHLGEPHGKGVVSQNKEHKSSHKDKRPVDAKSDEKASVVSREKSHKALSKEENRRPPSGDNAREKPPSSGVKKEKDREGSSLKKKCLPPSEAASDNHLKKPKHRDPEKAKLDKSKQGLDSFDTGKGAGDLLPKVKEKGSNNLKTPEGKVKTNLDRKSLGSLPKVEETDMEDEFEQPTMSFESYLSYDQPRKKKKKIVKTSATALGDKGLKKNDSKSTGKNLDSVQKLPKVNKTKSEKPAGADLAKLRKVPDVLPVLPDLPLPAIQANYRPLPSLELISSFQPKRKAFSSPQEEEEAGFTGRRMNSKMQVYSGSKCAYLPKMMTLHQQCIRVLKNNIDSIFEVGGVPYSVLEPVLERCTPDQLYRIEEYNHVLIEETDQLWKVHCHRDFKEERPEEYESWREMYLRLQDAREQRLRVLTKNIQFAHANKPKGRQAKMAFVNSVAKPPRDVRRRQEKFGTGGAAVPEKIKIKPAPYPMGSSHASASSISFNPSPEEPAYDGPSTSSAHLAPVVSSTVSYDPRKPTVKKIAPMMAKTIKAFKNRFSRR
# In short: as §1
# [3] = biological target: A0A075B738|P16284|P16284-6 (UniProt P16284)
# In short: as §1
# [4] = biological target: T1, A0A087WUL0|Q3LXA3 (UniProt Q3LXA3)
# T1 sequence (whole entry): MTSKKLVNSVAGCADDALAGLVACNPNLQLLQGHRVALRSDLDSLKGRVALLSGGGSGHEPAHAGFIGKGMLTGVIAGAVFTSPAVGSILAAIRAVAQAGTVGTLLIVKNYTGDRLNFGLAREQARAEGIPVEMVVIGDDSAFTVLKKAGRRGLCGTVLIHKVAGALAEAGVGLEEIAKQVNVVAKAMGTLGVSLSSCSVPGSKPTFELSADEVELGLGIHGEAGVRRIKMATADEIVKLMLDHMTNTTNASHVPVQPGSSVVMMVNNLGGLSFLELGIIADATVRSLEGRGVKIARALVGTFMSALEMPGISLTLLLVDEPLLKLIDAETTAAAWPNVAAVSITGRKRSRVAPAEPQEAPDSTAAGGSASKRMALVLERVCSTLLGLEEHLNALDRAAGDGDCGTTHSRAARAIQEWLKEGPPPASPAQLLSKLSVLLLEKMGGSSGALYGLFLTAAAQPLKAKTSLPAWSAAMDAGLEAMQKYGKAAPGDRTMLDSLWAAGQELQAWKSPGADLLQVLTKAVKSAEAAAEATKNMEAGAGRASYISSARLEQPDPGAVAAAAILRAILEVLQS
# In short: as §1
# [5] = biological target: T2, A0A087WUT6|O60841 (UniProt O60841)
# T2 sequence (whole entry): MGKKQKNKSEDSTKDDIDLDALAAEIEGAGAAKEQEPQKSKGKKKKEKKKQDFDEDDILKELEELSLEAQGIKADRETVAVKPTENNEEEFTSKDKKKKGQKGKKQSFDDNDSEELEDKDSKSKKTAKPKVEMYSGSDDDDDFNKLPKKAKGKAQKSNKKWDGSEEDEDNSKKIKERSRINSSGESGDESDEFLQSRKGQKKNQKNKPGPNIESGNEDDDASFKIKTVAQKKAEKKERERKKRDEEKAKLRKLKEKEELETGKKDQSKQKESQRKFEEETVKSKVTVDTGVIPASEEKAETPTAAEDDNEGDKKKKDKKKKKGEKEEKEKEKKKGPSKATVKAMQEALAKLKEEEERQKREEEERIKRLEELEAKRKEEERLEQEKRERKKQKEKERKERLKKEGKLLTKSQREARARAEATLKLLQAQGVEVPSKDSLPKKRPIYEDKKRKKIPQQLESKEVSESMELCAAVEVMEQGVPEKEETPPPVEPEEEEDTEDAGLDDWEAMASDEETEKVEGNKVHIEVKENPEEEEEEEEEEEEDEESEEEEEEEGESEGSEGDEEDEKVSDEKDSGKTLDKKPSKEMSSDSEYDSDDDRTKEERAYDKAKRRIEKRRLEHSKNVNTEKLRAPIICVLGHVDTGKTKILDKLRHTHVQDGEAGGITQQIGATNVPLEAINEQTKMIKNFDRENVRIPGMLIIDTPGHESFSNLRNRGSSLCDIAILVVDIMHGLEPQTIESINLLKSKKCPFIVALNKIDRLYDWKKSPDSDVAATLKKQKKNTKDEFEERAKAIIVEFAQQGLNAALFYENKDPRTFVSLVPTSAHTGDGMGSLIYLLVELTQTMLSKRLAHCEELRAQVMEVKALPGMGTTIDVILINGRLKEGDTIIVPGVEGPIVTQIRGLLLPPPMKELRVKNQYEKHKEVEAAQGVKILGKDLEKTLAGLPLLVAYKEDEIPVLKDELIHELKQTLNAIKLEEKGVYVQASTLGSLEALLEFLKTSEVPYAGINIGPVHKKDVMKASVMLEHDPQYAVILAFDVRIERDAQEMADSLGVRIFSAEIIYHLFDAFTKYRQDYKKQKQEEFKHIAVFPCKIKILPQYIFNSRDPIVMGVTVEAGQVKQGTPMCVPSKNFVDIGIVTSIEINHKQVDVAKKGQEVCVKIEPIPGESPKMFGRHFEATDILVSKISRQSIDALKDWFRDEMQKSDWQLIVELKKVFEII
# In short: as §1
# [6] = biological target: T3, A0A087WUU7|Q96GX5|Q96GX5-3|Q96GX5-2 (UniProt Q96GX5)
# T3 sequence (whole entry): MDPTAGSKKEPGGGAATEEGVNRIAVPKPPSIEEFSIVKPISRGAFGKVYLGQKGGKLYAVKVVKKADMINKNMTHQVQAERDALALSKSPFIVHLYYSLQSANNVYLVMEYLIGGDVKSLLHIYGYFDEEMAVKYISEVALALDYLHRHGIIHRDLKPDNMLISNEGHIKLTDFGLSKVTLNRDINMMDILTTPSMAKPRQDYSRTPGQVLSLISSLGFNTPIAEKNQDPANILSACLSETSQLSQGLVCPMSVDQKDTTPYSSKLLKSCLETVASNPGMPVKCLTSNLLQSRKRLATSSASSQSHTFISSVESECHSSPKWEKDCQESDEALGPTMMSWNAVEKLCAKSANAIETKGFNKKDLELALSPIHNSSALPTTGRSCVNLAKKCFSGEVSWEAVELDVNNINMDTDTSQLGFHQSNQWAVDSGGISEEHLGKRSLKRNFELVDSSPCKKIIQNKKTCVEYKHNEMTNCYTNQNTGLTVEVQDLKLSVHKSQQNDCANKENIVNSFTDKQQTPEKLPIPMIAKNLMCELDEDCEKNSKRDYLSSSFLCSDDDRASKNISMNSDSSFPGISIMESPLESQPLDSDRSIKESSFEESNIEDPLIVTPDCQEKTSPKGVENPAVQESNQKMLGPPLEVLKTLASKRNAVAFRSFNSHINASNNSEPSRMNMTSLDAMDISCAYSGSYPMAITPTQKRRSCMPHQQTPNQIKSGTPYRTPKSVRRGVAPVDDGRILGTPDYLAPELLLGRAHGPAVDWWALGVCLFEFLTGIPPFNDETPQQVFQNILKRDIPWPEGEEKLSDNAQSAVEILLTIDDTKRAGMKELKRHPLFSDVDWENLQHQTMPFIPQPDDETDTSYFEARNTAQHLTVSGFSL
# In short: as §1
# [7] = biological target: T4, A0A087WV73|P46087|P46087-2|P46087-4 (UniProt P46087)
# T4 sequence (whole entry): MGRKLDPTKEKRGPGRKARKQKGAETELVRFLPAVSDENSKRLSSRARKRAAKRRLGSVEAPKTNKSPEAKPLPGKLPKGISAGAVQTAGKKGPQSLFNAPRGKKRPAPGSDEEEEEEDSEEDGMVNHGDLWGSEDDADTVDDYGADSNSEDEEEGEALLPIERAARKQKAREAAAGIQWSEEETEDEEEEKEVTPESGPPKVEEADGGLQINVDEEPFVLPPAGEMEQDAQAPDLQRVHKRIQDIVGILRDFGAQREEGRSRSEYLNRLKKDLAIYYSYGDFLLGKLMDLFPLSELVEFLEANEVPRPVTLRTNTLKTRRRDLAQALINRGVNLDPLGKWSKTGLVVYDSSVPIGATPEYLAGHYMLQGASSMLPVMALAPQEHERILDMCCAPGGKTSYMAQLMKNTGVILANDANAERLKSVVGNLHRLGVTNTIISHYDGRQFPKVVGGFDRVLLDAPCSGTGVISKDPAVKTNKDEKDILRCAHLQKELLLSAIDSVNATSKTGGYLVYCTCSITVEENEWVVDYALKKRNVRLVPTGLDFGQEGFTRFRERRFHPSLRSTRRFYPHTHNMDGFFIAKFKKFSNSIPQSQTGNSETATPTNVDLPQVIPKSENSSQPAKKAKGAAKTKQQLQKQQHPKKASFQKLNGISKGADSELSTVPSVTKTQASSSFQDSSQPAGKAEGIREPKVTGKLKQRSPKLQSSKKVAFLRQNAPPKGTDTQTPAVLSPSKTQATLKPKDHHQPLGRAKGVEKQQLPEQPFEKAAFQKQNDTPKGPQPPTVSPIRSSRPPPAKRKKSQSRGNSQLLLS
# In short: as §1
# [8] = biological target: A0A087WW88|Q9UQN3 (UniProt Q9UQN3)
# Sequence of A0A087WW88|Q9UQN3 (Q9UQN3 whole entry, one chain of several): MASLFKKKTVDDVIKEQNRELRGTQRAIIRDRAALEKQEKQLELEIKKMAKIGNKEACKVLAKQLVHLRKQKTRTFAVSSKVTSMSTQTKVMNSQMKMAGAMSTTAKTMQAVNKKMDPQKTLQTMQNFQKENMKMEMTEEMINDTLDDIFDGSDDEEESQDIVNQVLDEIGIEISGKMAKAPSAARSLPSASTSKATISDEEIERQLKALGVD
# In short: as §1
# [9] = biological target: T5, A0A087WWS1|Q96FV9 (UniProt Q96FV9)
# T5 sequence (whole entry): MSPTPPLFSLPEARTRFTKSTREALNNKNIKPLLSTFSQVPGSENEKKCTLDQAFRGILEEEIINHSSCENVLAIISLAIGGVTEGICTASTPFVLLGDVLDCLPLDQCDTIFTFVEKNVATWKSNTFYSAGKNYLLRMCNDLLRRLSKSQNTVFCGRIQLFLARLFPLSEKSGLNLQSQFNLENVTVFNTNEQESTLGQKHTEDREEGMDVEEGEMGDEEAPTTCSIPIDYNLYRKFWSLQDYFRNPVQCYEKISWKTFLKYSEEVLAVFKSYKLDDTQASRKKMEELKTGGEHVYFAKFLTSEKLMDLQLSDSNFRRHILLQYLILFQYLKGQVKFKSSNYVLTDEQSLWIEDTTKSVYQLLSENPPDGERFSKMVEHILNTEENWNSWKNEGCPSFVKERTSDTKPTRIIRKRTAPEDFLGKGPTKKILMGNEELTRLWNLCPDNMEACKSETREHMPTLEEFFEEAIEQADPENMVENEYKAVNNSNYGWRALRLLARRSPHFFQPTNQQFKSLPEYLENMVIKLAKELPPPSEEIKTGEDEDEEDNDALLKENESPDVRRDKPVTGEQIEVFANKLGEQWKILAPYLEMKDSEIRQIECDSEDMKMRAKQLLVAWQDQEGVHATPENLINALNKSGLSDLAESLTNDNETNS
# In short: as §1
# Sequence of A0A024R216|Q9Y3E1 (Q9Y3E1 whole entry, one chain of several): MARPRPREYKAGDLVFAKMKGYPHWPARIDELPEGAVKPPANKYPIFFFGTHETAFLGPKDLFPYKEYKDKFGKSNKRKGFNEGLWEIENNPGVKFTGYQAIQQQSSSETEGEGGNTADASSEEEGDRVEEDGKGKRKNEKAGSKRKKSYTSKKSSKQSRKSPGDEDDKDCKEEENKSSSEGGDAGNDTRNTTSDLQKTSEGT
compound,measurement,setting,value
Nc1ncnc2c1ncn2[C@@H]1O[C@H](COP(=O)(O)OP(=O)(O)NP(=O)(O)O)[C@@H](O)[C@H]1O [adenylyl imidodiphosphate],NP40-soluble protein abundance,[1]; concentration: 1mM,1 ± 0.031
same,NP40-soluble protein abundance,[1]; concentration: 2mM,1.1 ± 0.17
same,NP40-soluble protein abundance,[1]; concentration: 4mM,1.05 ± 0.074
same,NP40-soluble protein abundance,[1]; concentration: 6mM,1.16 ± 0.074
same,NP40-soluble protein abundance,[1]; concentration: 8mM,1.11 ± 0.06
same,NP40-soluble protein abundance,[1]; concentration: 10mM,1.17 ± 0.14
same,NP40-soluble protein abundance,[2]; concentration: 1mM,1.05 ± 0.014
same,NP40-soluble protein abundance,[2]; concentration: 2mM,1.13 ± 0.076
same,NP40-soluble protein abundance,[2]; concentration: 4mM,1.06 ± 0.029
same,NP40-soluble protein abundance,[2]; concentration: 6mM,1.08 ± 0.044
same,NP40-soluble protein abundance,[2]; concentration: 8mM,1.06 ± 0.022
same,NP40-soluble protein abundance,[2]; concentration: 10mM,1.09 ± 0.019
same,NP40-soluble protein abundance,[3]; concentration: 1mM,1.02 ± 0.027
same,NP40-soluble protein abundance,[3]; concentration: 2mM,1.08 ± 0.095
same,NP40-soluble protein abundance,[3]; concentration: 4mM,1.01 ± 0.033
same,NP40-soluble protein abundance,[3]; concentration: 6mM,0.995 ± 0.011
same,NP40-soluble protein abundance,[3]; concentration: 8mM,0.98 ± 0.013
same,NP40-soluble protein abundance,[3]; concentration: 10mM,0.994 ± 0.032
same,NP40-soluble protein abundance,[4]; concentration: 1mM,1.02 ± 0.024
same,NP40-soluble protein abundance,[4]; concentration: 2mM,1.05 ± 0.05
same,NP40-soluble protein abundance,[4]; concentration: 4mM,1.03 ± 0.054
same,NP40-soluble protein abundance,[4]; concentration: 6mM,0.997 ± 0.01
same,NP40-soluble protein abundance,[4]; concentration: 8mM,0.963 ± 0.027
same,NP40-soluble protein abundance,[4]; concentration: 10mM,1.02 ± 0.036
same,NP40-soluble protein abundance,[5]; concentration: 1mM,1.05 ± 0.012
same,NP40-soluble protein abundance,[5]; concentration: 2mM,1.02 ± 0.018
same,NP40-soluble protein abundance,[5]; concentration: 4mM,1.02 ± 0.017
same,NP40-soluble protein abundance,[5]; concentration: 6mM,1.01 ± 0.033
same,NP40-soluble protein abundance,[5]; concentration: 8mM,1.004 ± 0.0073
same,NP40-soluble protein abundance,[5]; concentration: 10mM,0.997 ± 0.035
same,NP40-soluble protein abundance,[6]; concentration: 1mM,1.01 ± 0.02
same,NP40-soluble protein abundance,[6]; concentration: 2mM,1.07 ± 0.036
same,NP40-soluble protein abundance,[6]; concentration: 4mM,1.01 ± 0.044
same,NP40-soluble protein abundance,[6]; concentration: 6mM,0.976 ± 0.023
same,NP40-soluble protein abundance,[6]; concentration: 8mM,0.967 ± 0.011
same,NP40-soluble protein abundance,[6]; concentration: 10mM,0.991 ± 0.04
same,NP40-soluble protein abundance,[7]; concentration: 1mM,1.04 ± 0.038
same,NP40-soluble protein abundance,[7]; concentration: 2mM,1.12 ± 0.068
same,NP40-soluble protein abundance,[7]; concentration: 4mM,1.17 ± 0.05
same,NP40-soluble protein abundance,[7]; concentration: 6mM,1.28 ± 0.067
same,NP40-soluble protein abundance,[7]; concentration: 8mM,1.34 ± 0.094
same,NP40-soluble protein abundance,[7]; concentration: 10mM,1.43 ± 0.093
same,NP40-soluble protein abundance,[8]; concentration: 1mM,1.03 ± 0.024
same,NP40-soluble protein abundance,[8]; concentration: 2mM,1.03 ± 0.0098
same,NP40-soluble protein abundance,[8]; concentration: 4mM,1.03 ± 0.03
same,NP40-soluble protein abundance,[8]; concentration: 6mM,1.04 ± 0.018
same,NP40-soluble protein abundance,[8]; concentration: 8mM,1.03 ± 0.042
same,NP40-soluble protein abundance,[8]; concentration: 10mM,1.03 ± 0.014
same,NP40-soluble protein abundance,[9]; concentration: 1mM,1.35 ± 0.15
same,NP40-soluble protein abundance,[9]; concentration: 2mM,1.52 ± 0.22
same,NP40-soluble protein abundance,[9]; concentration: 4mM,1.64 ± 0.29
same,NP40-soluble protein abundance,[9]; concentration: 6mM,1.86 ± 0.46
same,NP40-soluble protein abundance,[9]; concentration: 8mM,1.96 ± 0.56
same,NP40-soluble protein abundance,[9]; concentration: 10mM,2.2 ± 0.76
